Experimental data taken from PubChem BioAssay.
Values joined by “and” are separate entries in the source; they are usually repeats but may differ in a detail not shown here. Equal entries are not always repeated. Active and inactive are the calls of the source. Unless noted, no rule for the calls is given here.

Columns and labels:
[1] = tested on: Wnt5a (protein binding on small-molecule microarray); assay: Wnt5a binders on small-molecule microarray, primary screen, biophysical, 635/667 nm fluorescence (AID 1142); settings: 635 nm fluorescence, higher = more signal;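 also: fluorescence read at 667 nm with signal to noise per printed feature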
[2] = cell viability in Huh7 cells, primary screen, cytotoxicity control for HCV replication inhibitor project, CellTiter-Glo luminescence, basal, 48 h (AID 1143); settings: Huh7 HCV replicon, higher = more signal, called active from +8 up or from −8 down;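 also: Huh7 hepatoma cells carrying a hepatitis C replication reporter with no stimulus; test concentration not given here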
[3] = P. aeruginosa biofilm formation inhibitors, primary screen, PAO1 strain, BacTiter-Glo luminescence, LB-PBS (AID 1144); settings: 12 h, higher = more signal
[4] = CREB reporter modulators without forskolin, primary screen, cell-based, PC12, CRE-LacZ reporter, unstimulated (AID 1145); settings: no forskolin, luminescence, 4.5 h, higher = more signal, called active from +8 up or from −8 down
[5] = CREB reporter modulators under forskolin, primary screen, cell-based, PC12, CRE-LacZ reporter, forskolin-stimulated (AID 1146); settings: luminescence, 4.5 h, higher = more signal, called active from +8 up or from −8 down;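 also: PC12 cells with 6xCRE LacZ reporter stimulated by forskolin 10 µM; beta-galactosidase reporter signal reflecting CREB driven transcription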
[6] = target: Streptavidin (Streptomyces avidinii) (UniProt P22629); assay: streptavidin binders on small-molecule microarray, primary screen, artefact control for SMM compound annotation, biophysical, 635/667 nm fluorescence (AID 1147); settings: streptavidin binding, higher = more signal;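 also: signal reflects streptavidin binding to arrayed compounds as a control protein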
[7] = small-molecule binders of probe aInhba, primary screen, biochemical, small-molecule microarray, 635/667 nm fluorescence (AID 1148); settings: higher = more signal;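 also: score merges 667nm spot fluorescence with signal-to-noise for antibody binding to printed compounds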
[8] = target: Torsin-1A (Homo sapiens) (UniProt O14656); assay: torsin A binders from cell lysate, primary screen, small-molecule microarray, wild-type, 635/667 nm (AID 1149); settings: COS7 hTOR1A-WT lysate, 635 nm fluorescence, higher = more signal
[9] = target: Torsin-1A (Homo sapiens) (UniProt O14656); assay: small-molecule binders of mutant TOR1A in lysate, primary screen, cell lysate, small-molecule microarray, COS7 lysate, 635/667 nm fluorescence (AID 1150); settings: COS7 hTOR1A mutant lysate, 635 nm fluorescence, higher = more signal;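 also: score pools 667 nm emission and signal to noise measuring lysate protein binding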
[10] = tested on: Sonic hedgehog protein (Shh); assay: small-molecule binders of Shh protein, primary screen, biochemical, small-molecule microarray, 635/667 nm fluorescence (AID 1151); settings: small-molecule microarray binding, 635 nm fluorescence; higher = more signal;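 also: Shh protein binding to compounds spotted on small-molecule microarray slides; score combines spot fluorescence intensity with signal-to-noise across triplicate slides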

Torsin-1A (Homo sapiens), sequence (O14656 whole entry, looked up): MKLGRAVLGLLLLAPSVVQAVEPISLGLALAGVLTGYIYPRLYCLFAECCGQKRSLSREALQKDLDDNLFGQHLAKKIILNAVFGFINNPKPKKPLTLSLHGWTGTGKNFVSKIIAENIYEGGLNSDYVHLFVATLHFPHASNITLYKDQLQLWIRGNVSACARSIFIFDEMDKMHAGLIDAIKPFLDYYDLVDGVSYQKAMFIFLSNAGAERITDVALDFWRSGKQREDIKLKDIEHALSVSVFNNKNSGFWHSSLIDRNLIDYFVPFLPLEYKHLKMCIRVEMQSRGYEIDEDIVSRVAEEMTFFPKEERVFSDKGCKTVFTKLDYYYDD
Streptavidin (Streptomyces avidinii), sequence (P22629 whole entry, looked up): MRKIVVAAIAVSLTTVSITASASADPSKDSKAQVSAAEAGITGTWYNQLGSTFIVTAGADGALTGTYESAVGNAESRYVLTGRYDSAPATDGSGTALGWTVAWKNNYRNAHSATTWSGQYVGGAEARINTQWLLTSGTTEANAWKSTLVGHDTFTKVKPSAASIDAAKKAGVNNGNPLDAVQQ

| Compound | composite z-score [1] | z-score [2] | z-score [3] | z-score [4] | z-score [5] | composite z-score [6] | composite z-score [7] | composite z-score [8] | composite z-score [9] | composite z-score [10] |
| --- | --- | --- | --- | --- | --- | --- | --- | --- | --- | --- |
| O=C1NC(=O)C2C1C=CC(C(O)c1ccc([N+](=O)[O-])cc1)N2Nc1ccc(Cl)cc1Cl (stereo not given) | 0.283 and 0.0563 | -0.311 (inactive) and -0.861 (inactive) | -1.48 (inactive) and -2.27 (inactive) | 0.812 (inactive) and 0.443 (inactive) | 0.479 (inactive) and -0.492 (inactive) | 0.404 and 0.519 | 0.0301 and 0.175 | 0.339 and 1.2 | 0.703 and 1.22 | -0.274 and -0.13 |
| CC(C)=NOCc1ccc(-c2cn([C@@H]3COC[C@H]3O)nn2)cc1 | 0.184 | 0.164 (inactive) | 1.08 (inactive) | 1.47 (inactive) | 0.607 (inactive) | 0.562 | -0.128 | 0.538 | 0.162 | 0.169 |
| C=CCN(CCCC)C(=O)C1N(CCOCCO)C(=O)C2C(C(=O)O)C3C=CC21O3 (stereo not given) | -0.978 and -0.38 | 0.757 (inactive) and -0.117 (inactive) | 1.42 (inactive) and 1.2 (inactive) | -0.899 (inactive) and -0.497 (inactive) | -0.327 (inactive) and -0.267 (inactive) | -1.6 and -1.56 | -0.128 and -0.353 | -3.18 and -0.099 | -2.51 and 2.04 | -1.52 and -1.51 |
| O=C(NN=C1C[C@@H](O)[C@@H](O)[C@@H]2[C@@H]3C(=O)N(Cc4ccc5c(c4)OCO5)C(=O)[C@@H]3CC[C@H]12)OCc1ccccc1 | 0.627 | 0.0294 (inactive) | 1.54 (inactive) | -1.29 (inactive) | 0.383 (inactive) | -0.872 | -0.0245 | 2.05 | 0.392 | -0.858 |
| C[C@@H]1CC[C@H]2C(=O)NC[C@@H](O)CN2[C@H]1c1ccc(Br)cc1 | -0.0755 and 0.0111 | 0.3 (inactive) and 0.139 (inactive) | 0.721 (inactive) and 0.543 (inactive) | 0.649 (inactive) and 0.108 (inactive) | 0.797 (inactive) and 0.187 (inactive) | -0.161 and -0.289 | -0.0762 and -0.128 | 0.0335 and 0.266 | 0.0464 and -0.352 | 0.264 and -0.0212 |
| C#CCCCON=C1C[C@@H](O)[C@@H](O)[C@@H]2[C@@H]3C(=O)N(C4CCCCC4)C(=O)[C@@H]3CC[C@H]12 | -0.176 | -0.379 (inactive) | 0.353 (inactive) | -0.474 (inactive) | -0.236 (inactive) | 1.03 | -0.101 | 1.06 | 0.0924 | -0.105 |
| C=C(C)C(=O)OC[C@@H]1CN2[C@@H](CC[C@@H](C)[C@@H]2c2ccc(Br)cc2)C(=O)O1 | -0.0892 | -0.0082 (inactive) | -1.58 (inactive) | 1.54 (inactive) | 0.11 (inactive) | -0.222 | -0.0895 | 0.457 | 0.231 | 0.605 |
| C[C@@H](c1ccccc1)N1C(=O)[C@H]2[C@H]3[C@H](O)[C@H](O)CC(=O)[C@@H]3CC[C@H]2C1=O | 0.314 | -0.961 (inactive) | 0.00582 (inactive) | 1.25 (inactive) | 0.488 (inactive) | 0.192 | -0.0791 | 0.712 | 0.113 | 1.04 |
| C=CCN(C(=O)C(c1cccs1)N(CCOCCO)C(=O)/C=C\C(=O)O)c1ccc(OC)cc1 (stereo not given) | -0.459 and -0.385 | -0.751 (inactive) and -0.299 (inactive) | -2.23 (inactive) | -1.58 (inactive) and -0.749 (inactive) | -0.418 (inactive) and -1.15 (inactive) | -1.09 and -2.3 | -0.128 and -0.208 | -0.16 and -1.77 | -1.17 and -0.642 | -0.452 and 0.0229 |
| C=C[C@@H](C)[C@@H](O)c1ccc(O)c2ccccc12 | 0.0168 and -0.729 | 0.61 (inactive) and -1.13 (inactive) | -0.647 (inactive) and -0.589 (inactive) | 2.68 (inactive) and -0.3 (inactive) | 3.22 (inactive) and 5.31 (inactive) | -1.28 and -0.645 | -0.304 and -0.278 | -1.2 and -1.52 | -1.14 and -0.798 | -0.103 and 0.297 |
| C=C[C@@H](OC)[C@H](O)c1ccc(O)c(F)c1 | -0.843 and -0.24 | 0.558 (inactive) and -0.495 (inactive) | -0.776 (inactive) and 0.181 (inactive) | 0.572 (inactive) and 0.427 (inactive) | -0.881 (inactive) and -0.122 (inactive) | -1.35 and -1.17 | -0.314 and -0.154 | -1.65 and -0.846 | -2.28 and -0.978 | -0.644 and 0.0436 |
| C=CCN(CCCCC)C(=O)C1N(C(C)(C)CO)C(=O)C2C(C(=O)O)C3C=CC21O3 (stereo not given) | -0.912 and -0.258 | 0.879 (inactive) and 1.06 (inactive) | 1.13 (inactive) and 1.98 (inactive) | -0.0737 (inactive) and -0.484 (inactive) | -0.0682 (inactive) and 0.563 (inactive) | -1.6 and -1.67 | -0.213 and -0.0791 | -3.01 and -1.59 | -2.24 and -1.18 | -0.99 and -0.61 |
| COC(=O)[C@@]1(Cc2ccccc2)[C@H]2c3cc(C(=O)N(C)C)n(C[C@H](O)CO)c3C[C@H]2CN1C(=O)c1ccccc1 | -0.19 and 0.0986 | 0.0129 (inactive) and 0.255 (inactive) | -0.256 (inactive) and -0.607 (inactive) | 1.35 (inactive) and 0.204 (inactive) | 0.756 (inactive) and -0.209 (inactive) | -0.0247 and 0.888 | -0.0817 and 0.223 | -0.593 and 0.132 | 0.492 and 0.92 | -0.39 and -1.19 |
| CCCCCN1CC=CC23O[C@@H]4C=CCCOC(=O)C4[C@H]2C(=O)N(C(C)CO)[C@@H]3C1=O (stereo not given in full) | -0.226 and -0.744 | -0.153 (inactive) and 0.0164 (inactive) | -1.76 (inactive) and -0.529 (inactive) | -0.48 (inactive) and -0.639 (inactive) | -0.215 (inactive) and -0.498 (inactive) | -0.819 and -0.0005 | -0.837 and -0.0933 | 1.07 and -1.42 | 0.128 and -0.904 | 0.644 and 0.138 |
| C=CCN(Cc1ccccc1)C(=O)C1N(c2ccc(CCO)cc2)C(=O)C2C(C(=O)O)C3C=CC21O3 (stereo not given) | -0.588 and -0.549 | 0.012 (inactive) and -0.668 (inactive) | -0.231 (inactive) and -1.01 (inactive) | 0.195 (inactive) and -0.899 (inactive) | 0.892 (inactive) and -0.29 (inactive) | -1.49 and -1.35 | -0.273 and -0.206 | -2.02 and -4.14 | -3.2 and -2.45 | -1.7 and -1.87 |
| O=c1n(-c2ccccc2)c(=O)n2n1CC[C@@H]1C(=NOC[C@@H](O)COCc3ccco3)[C@H]3O[C@H]3[C@@H](O)[C@@H]12 | 0.0145 and -0.152 | -2.38 (inactive) and 1.16 (inactive) | -0.58 (inactive) and 0.962 (inactive) | 0.875 (inactive) and -0.227 (inactive) | -0.218 (inactive) and 0.761 (inactive) | 0.312 and 0.0894 | -0.0963 and -0.0407 | 0.716 and 0.965 | 0.289 and 0.457 | 1.7 and 0.769 |
| CO[C@H]1COC(=O)CC=C[C@H](C)[C@H](OC)COC(=O)[C@@H](C)COC(=O)CC=C[C@@H]1C | -0.051 and -0.105 | 1.08 (inactive) and -0.441 (inactive) | -0.186 (inactive) and 0.0947 (inactive) | -0.116 (inactive) and -1.19 (inactive) | -0.689 (inactive) and -0.777 (inactive) | -0.313 and 0.0956 | -0.195 and -0.224 | 0.636 and 0.802 | 0.269 and 1.17 | 1.08 and 1.09 |
| CC(CO)N1C(=O)[C@@H]2C3C(=O)OCCC=C[C@H]3OC23C=CCN(c2ccc4ccccc4c2)C(=O)[C@@H]13 (stereo not given in full) | -0.758 and -0.416 | 0.0425 (inactive) and 0.0276 (inactive) | 0.87 (inactive) and 1.11 (inactive) | 0.199 (inactive) and 0.756 (inactive) | -0.345 (inactive) and 0.0714 (inactive) | -0.809 and -0.937 | -0.0933 and -0.584 | -1.95 and -1.75 | -1.23 and -1.14 | 0.0707 and -0.262 |
| CCOC(=O)[C@@H]1CC=C2CC1C(=O)N1CCC[C@@H]1[C@H]2O[Si](C)(C)C(C)(C)C (stereo not given in full) | -0.12 and -0.752 | 0.856 (inactive) and -3.46 (inactive) | 0.318 (inactive) and 0.0257 (inactive) | -0.692 (inactive) and -1.5 (inactive) | 1.25 (inactive) and -1.04 (inactive) | -0.759 and -2.05 | 0.027 and -0.319 | -0.408 and -2.35 | -0.0943 and -2.33 | -0.085 and -0.0655 |
| COc1ccc(-c2ccc3c(n2)CCCN3CC(O)CN2CCCc3nc(-c4ccc(Br)cc4)ccc32)cc1 (stereo not given) | 0.353 and 0.0813 | -1.86 (inactive) and -0.196 (inactive) | 0.766 (inactive) and 0.0378 (inactive) | -0.434 (inactive) and -0.161 (inactive) | -0.152 (inactive) and -0.116 (inactive) | 1.41 and 0.932 | 0.136 and 0.204 | 0.438 and 0.224 | 0.528 and 0.588 | 1.03 and 0.76 |
| CC(C)CCN1CCc2nc(-c3ccccc3)c3c(c2C1)CO[C@@H](C)C3 | 0.0842 | 0.267 (inactive) | 0.268 (inactive) | 4.64 (inactive) | -0.44 (inactive) | 0.375 | 0.0173 | 0.509 | 0.471 | 0.827 |
| C[N+](C)(C)CCCCNC(=O)[C@H]1C[C@H]2C(=O)N[C@@H](CCCC[N+](C)(C)C)C(=O)N2[C@H]1c1ccc(O)cc1 | 0.96 and 0.388 | 0.171 (inactive) and -2.13 (inactive) | -0.597 (inactive) and -1.3 (inactive) | -0.541 (inactive) and 0.679 (inactive) | 0.485 (inactive) and -0.16 (inactive) | 0.16 and -1.27 | -0.154 and -0.251 | 2.32 and 1.51 | 0.287 and 0.683 | 2.27 and 2.33 |
| C=CCN(C(=O)C(c1cccs1)N(C(=O)/C=C\C(=O)O)C(C)(C)CO)C(C)(C)C (stereo not given) | -0.291 and -0.768 | -0.261 (inactive) and 0.272 (inactive) | -1.52 (inactive) and -1.38 (inactive) | -0.887 (inactive) and -0.761 (inactive) | -0.706 (inactive) and -0.329 (inactive) | -0.689 and -1.22 | -0.0581 and -0.0791 | -0.331 and -0.511 | 0.214 and 1.51 | -0.645 and -0.105 |
